According to the supplement of paper PMC10849652:
The full data set covers some 8,800 targets. This sample favours those with a hit. About 0.5% of all pairs of compound and target were hits.

compound: CC[C@@H]1C(=O)N(C)c2cnc(Nc3ccc(C(=O)N[C@H]4CC[C@H](N5CCN(CC6CC6)CC5)CC4)cc3OC)nc2N1C(C)C [volasertib]; assay: log2 fold change, soluble protein after heating vs DMSO (PISA); higher = thermal stabilisation; K562 lysate, 10 uM; active = over 0.2 and 3.5 SD of the protein, either way, in both replicates (recomputed)
Summary of the method: (§1)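 Log-two fold change in thermal stability relative to solvent controls is reported from duplicates. For each sample, crude K562 extract from dounce-homogenised pellets in PBS pH 7.4 with 1 mM MgCl2, at 1 mg/mL protein, was treated with 10 μM compound for 30 min. Aliquots heated for 3 min across 48°C-58°C were pooled, brought to 0.5% NP-40 at 4°C and cleared at 21,000xg for 90 min. The supernatant was quantified by TMTpro 16plex LC-MS/MS with channel sums equalised.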

Sequence of UniProt Q14739 (Q14739 whole entry, looked up): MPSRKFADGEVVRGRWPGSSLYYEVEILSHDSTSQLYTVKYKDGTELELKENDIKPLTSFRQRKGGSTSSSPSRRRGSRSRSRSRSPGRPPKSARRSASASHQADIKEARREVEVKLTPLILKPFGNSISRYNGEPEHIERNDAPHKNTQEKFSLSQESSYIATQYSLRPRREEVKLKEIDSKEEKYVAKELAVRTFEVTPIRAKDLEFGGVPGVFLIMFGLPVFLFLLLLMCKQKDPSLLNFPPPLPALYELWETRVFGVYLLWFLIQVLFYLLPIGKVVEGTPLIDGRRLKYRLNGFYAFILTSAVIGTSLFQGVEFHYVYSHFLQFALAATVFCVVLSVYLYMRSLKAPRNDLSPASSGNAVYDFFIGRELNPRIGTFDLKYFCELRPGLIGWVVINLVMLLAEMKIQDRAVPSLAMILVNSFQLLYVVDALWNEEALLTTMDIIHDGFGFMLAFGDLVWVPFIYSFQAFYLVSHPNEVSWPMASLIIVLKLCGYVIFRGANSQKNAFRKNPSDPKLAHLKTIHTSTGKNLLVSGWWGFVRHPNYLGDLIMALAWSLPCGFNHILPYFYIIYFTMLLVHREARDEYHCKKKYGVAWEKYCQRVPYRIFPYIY
Sequence of UniProt Q8IW41 (Q8IW41 whole entry, looked up): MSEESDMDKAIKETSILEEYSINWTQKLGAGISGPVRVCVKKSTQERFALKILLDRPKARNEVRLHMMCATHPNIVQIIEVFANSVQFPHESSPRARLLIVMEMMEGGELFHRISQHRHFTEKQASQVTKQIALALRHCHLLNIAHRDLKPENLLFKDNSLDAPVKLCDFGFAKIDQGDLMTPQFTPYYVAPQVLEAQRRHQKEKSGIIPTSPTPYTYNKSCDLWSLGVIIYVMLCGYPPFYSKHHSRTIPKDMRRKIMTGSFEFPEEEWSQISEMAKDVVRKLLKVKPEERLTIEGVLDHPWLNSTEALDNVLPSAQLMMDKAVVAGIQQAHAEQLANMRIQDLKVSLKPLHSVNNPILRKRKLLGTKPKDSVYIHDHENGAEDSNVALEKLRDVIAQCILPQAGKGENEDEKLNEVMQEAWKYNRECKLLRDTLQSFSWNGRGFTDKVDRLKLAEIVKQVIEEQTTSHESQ
Sequence of UniProt Q66K74 (Q66K74 whole entry, looked up): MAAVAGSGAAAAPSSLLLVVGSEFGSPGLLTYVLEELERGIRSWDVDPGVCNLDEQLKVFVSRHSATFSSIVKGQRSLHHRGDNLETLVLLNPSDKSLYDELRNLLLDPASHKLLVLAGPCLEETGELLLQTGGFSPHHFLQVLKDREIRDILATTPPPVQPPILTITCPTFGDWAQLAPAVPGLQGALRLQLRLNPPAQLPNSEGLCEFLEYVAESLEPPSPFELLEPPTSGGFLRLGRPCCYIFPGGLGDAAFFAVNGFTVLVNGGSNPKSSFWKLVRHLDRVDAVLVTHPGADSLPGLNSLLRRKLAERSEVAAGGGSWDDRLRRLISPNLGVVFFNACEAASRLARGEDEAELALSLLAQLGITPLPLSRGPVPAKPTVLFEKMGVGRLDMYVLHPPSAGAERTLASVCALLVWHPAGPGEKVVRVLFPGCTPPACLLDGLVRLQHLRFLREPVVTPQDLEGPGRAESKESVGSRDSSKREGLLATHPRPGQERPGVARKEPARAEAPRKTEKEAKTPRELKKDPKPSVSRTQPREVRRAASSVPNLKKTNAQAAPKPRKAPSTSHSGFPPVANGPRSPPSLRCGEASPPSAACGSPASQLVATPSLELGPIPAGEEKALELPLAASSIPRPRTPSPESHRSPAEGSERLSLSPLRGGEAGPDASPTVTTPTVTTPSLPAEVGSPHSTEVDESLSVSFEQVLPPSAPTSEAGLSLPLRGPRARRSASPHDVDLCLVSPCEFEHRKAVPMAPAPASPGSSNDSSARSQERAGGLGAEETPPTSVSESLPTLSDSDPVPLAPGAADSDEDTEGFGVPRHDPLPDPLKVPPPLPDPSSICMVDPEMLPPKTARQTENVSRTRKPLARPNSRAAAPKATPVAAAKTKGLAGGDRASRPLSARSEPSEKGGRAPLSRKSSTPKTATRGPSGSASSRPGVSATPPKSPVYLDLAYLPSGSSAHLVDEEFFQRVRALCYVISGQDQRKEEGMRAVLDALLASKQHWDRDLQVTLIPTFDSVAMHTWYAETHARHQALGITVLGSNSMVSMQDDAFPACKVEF
Sequence of UniProt Q9Y448 (Q9Y448 whole entry, looked up): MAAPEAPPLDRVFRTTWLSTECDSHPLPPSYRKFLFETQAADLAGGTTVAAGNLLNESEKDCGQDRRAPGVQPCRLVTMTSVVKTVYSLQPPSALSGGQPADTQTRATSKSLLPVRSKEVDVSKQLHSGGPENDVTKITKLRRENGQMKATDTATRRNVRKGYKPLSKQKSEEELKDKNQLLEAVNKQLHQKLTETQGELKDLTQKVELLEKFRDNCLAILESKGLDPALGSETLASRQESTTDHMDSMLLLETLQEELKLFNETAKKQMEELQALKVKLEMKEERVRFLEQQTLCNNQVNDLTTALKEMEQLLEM
Sequence of UniProt Q9BTE3 (Q9BTE3 whole entry, looked up): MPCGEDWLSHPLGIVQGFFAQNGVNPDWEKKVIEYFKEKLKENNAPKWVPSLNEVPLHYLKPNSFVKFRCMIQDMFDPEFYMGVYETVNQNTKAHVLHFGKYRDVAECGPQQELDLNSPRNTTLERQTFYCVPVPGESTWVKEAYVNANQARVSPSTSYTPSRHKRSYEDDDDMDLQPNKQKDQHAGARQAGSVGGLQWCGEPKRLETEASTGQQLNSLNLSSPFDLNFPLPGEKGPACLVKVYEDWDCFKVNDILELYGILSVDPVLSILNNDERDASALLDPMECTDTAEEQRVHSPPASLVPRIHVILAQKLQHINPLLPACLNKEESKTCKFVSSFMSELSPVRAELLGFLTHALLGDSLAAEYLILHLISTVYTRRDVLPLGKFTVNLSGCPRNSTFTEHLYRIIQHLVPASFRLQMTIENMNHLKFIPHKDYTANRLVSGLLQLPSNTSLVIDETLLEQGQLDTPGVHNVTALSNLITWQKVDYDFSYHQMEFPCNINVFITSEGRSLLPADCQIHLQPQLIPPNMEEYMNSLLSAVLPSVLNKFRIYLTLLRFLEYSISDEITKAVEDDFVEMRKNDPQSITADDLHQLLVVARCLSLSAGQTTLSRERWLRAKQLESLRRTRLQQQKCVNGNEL
Sequence of UniProt Q9BQ69 (Q9BQ69 whole entry, looked up): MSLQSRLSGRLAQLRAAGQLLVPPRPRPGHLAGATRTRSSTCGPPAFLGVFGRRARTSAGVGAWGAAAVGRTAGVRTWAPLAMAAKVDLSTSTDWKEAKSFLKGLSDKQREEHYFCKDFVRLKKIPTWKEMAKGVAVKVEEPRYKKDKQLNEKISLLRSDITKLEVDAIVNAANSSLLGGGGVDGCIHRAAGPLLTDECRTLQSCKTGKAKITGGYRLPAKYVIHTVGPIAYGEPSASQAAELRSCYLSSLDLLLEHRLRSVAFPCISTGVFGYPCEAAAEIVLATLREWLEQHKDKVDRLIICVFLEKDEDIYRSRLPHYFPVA
Sequence of UniProt Q9NVC6 (Q9NVC6 whole entry, looked up): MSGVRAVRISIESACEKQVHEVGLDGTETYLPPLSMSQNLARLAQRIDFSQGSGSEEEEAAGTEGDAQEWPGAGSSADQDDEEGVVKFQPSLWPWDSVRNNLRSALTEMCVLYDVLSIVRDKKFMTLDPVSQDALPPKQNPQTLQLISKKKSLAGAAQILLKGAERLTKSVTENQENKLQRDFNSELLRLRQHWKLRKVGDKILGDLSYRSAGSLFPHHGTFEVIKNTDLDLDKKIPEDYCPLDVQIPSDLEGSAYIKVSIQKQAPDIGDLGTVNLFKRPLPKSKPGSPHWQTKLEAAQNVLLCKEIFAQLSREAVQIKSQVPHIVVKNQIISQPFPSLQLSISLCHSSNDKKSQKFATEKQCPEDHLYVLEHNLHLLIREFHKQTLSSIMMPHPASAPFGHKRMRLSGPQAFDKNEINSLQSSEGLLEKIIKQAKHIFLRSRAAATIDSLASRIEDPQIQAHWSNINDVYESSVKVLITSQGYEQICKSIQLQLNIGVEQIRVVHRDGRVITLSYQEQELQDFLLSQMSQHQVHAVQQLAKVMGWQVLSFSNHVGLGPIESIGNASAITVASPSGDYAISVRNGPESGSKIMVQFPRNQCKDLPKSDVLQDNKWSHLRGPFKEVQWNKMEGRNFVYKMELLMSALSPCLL
Sequence of UniProt P45985 (P45985 whole entry, looked up): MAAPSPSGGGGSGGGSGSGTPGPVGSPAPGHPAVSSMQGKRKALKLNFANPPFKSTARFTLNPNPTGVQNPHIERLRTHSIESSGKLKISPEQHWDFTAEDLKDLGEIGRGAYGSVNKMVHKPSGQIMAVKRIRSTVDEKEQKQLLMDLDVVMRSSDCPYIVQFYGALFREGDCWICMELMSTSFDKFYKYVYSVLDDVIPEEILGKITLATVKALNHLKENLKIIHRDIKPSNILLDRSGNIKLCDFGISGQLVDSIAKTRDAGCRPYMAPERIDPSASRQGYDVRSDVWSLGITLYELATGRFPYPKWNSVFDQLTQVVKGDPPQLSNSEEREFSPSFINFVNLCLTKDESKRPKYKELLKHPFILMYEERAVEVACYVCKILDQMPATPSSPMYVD
Sequence of UniProt P10620 (P10620 whole entry, looked up): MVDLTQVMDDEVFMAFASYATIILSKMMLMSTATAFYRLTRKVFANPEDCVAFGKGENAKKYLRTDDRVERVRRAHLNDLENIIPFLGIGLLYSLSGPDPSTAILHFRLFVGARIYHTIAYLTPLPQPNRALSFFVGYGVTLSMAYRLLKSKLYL
Sequence of UniProt Q9BTT4 (Q9BTT4 whole entry, looked up): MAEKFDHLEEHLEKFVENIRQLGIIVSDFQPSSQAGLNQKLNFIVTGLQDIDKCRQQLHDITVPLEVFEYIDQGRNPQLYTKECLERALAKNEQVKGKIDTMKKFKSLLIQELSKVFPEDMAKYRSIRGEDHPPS

| Target | log2 fold change |
| --- | --- |
| MAP1S (UniProt Q66K74) | -0.024 (inactive) |
| MON2 isoform 5 (UniProt Q7Z3U7) | -0.04 (inactive) |
| LRPPRC (UniProt P42704) | -0.072 (inactive) |
| LBR (UniProt Q14739) | 0.156 (inactive) |
| MAPK14 (UniProt Q16539) | -0.056 (inactive) |
| MLST8 (UniProt Q9BVC4) | -0.009 (inactive) |
| MMS19 isoform 8 (UniProt Q96T76) | -0.114 (inactive) |
| KNL1 (UniProt Q8NG31) | -0.044 (inactive) |
| KLC1 isoform 6 (UniProt Q07866) | -0.04 (inactive) |
| MICU1 isoform 3 (UniProt Q9BPX6) | -0.005 (inactive) |
| MOCS1 isoform 8 (UniProt Q9NZB8) | -0.004 (inactive) |
| KLHL36 (UniProt Q8N4N3) | -0.127 (inactive) |
| MAP2K4 isoform 2 (UniProt P45985) | -0.01 (inactive) |
| MED17 (UniProt Q9NVC6) | -0.02 (inactive) |
| MAP2K5 (UniProt Q13163) | -0.311 (inactive) |
| LRWD1 (UniProt Q9UFC0) | -0.017 (inactive) |
| MCMBP (UniProt Q9BTE3) | -0.026 (inactive) |
| MRPL15 (UniProt Q9P015) | -0.018 (inactive) |
| MAST4 (UniProt O15021) | -0.017 (inactive) |
| MBLAC2 (UniProt Q68D91) | 0.002 (inactive) |

| Target | log2 fold change |
| --- | --- |
| KNSTRN (UniProt Q9Y448) | 0.004 (inactive) |
| MAP4K4 isoform 3 (UniProt O95819) | 0.011 (inactive) |
| MACROD1 (UniProt Q9BQ69) | -0.015 (inactive) |
| MAPK9 (UniProt P45984) | 0.006 (inactive) |
| LRRC40 (UniProt Q9H9A6) | -0.011 (inactive) |
| MRPL10 isoform 2 (UniProt Q7Z7H8) | -0.037 (inactive) |
| MICB, A0A140T979 | -0.072 (inactive) |
| LIG3 (UniProt P49916) | -0.028 (inactive) |
| MAPKAPK3 (UniProt Q16644) | 0.002 (inactive) |
| KIF2C (UniProt Q99661) | -0.023 (inactive) |
| LRCH3 (UniProt Q96II8) | -0.058 (inactive) |
| LYAR (UniProt Q9NX58) | 0.003 (inactive) |
| MGST1 (UniProt P10620) | 0.07 (inactive) |
| KLC4 isoform 3 (UniProt Q9NSK0) | -0.029 (inactive) |
| MAPKAPK5 (UniProt Q8IW41) | -0.052 (inactive) |
| MED10 (UniProt Q9BTT4) | 0.066 (inactive) |
| LPIN1 isoform 7 (UniProt Q14693) | -0.002 (inactive) |
| KIF21A isoform 5 (UniProt Q7Z4S6) | -0.026 (inactive) |
| MAP2K1 (UniProt Q02750) | -0.051 (inactive) |

compound: CCn1c(C(=O)N(C2CC2)C2CC2)cc2c3c(ncn3C)c(Nc3cc(C)n(C)n3)nc21; assay: as above
Summary of the method: as §1

| Target | log2 fold change |
| --- | --- |
| MAP1S (UniProt Q66K74) | -0.01 (inactive) |
| MON2 isoform 5 (UniProt Q7Z3U7) | 0.019 (inactive) |
| LRPPRC (UniProt P42704) | 0.076 (inactive) |
| LBR (UniProt Q14739) | 0.052 (inactive) |
| MAPK14 (UniProt Q16539) | -0.052 (inactive) |
| MLST8 (UniProt Q9BVC4) | 0.023 (inactive) |
| MMS19 isoform 8 (UniProt Q96T76) | 0.002 (inactive) |
| KNL1 (UniProt Q8NG31) | -0.012 (inactive) |
| KLC1 isoform 6 (UniProt Q07866) | 0 (inactive) |
| MICU1 isoform 3 (UniProt Q9BPX6) | 0.091 (inactive) |
| MOCS1 isoform 8 (UniProt Q9NZB8) | -0.015 (inactive) |
| KLHL36 (UniProt Q8N4N3) | 0.1 (inactive) |
| MAP2K4 isoform 2 (UniProt P45985) | 0.04 (inactive) |
| MED17 (UniProt Q9NVC6) | 0.002 (inactive) |
| MAP2K5 (UniProt Q13163) | -0.144 (inactive) |
| LRWD1 (UniProt Q9UFC0) | 0.023 (inactive) |
| MCMBP (UniProt Q9BTE3) | 0.043 (inactive) |
| MRPL15 (UniProt Q9P015) | -0.062 (inactive) |
| MAST4 (UniProt O15021) | 0.121 (inactive) |
| MBLAC2 (UniProt Q68D91) | 0.008 (inactive) |

| Target | log2 fold change |
| --- | --- |
| KNSTRN (UniProt Q9Y448) | 0.086 (inactive) |
| MAP4K4 isoform 3 (UniProt O95819) | -0.011 (inactive) |
| MACROD1 (UniProt Q9BQ69) | -0.012 (inactive) |
| MAPK9 (UniProt P45984) | -0.007 (inactive) |
| LRRC40 (UniProt Q9H9A6) | 0.018 (inactive) |
| MRPL10 isoform 2 (UniProt Q7Z7H8) | -0.063 (inactive) |
| MICB, A0A140T979 | -0.084 (inactive) |
| LIG3 (UniProt P49916) | 0.031 (inactive) |
| MAPKAPK3 (UniProt Q16644) | 0.028 (inactive) |
| KIF2C (UniProt Q99661) | 0.016 (inactive) |
| LRCH3 (UniProt Q96II8) | -0.022 (inactive) |
| LYAR (UniProt Q9NX58) | -0.027 (inactive) |
| MGST1 (UniProt P10620) | -0.036 (inactive) |
| KLC4 isoform 3 (UniProt Q9NSK0) | 0.052 (inactive) |
| MAPKAPK5 (UniProt Q8IW41) | 0.031 (inactive) |
| MED10 (UniProt Q9BTT4) | -0.009 (inactive) |
| LPIN1 isoform 7 (UniProt Q14693) | -0.003 (inactive) |
| KIF21A isoform 5 (UniProt Q7Z4S6) | -0.025 (inactive) |
| MAP2K1 (UniProt Q02750) | -0.057 (inactive) |
